VP16 counter: VP16 counterscreen qHTS for inhibitors of ROR gamma transcriptional activity. hit rate 3.5% among 310,000. Drosophila S2 Gal4-VP16 UAS-luciferase, luminescence, 20 h. Potency, µM (top dose mostly 53.6 µM), for the others: at the top dose activity, negative = inhibition, usual class: inhibitors;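 further: Gal4-VP16 expression switched on by copper sulfate through the metallothionein promoter; nearly all actives have a fitted effect of over 50% in size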
ELG1 repair inh: qHTS screen for small molecules that inhibit ELG1-dependent DNA repair in human embryonic kidney (HEK293T) cells expressing luciferase-tagged ELG1 | Potency, µM (highest dose often 46.1 µM), without a hit: at the highest dose activity change, negative = inhibition, usual class: inhibitors | hit rate 2.3% among 330,000 | AID 504467, 2011 | HEK293T ELG1-luciferase reporter, luminescence, 16 h; DNA damage induced by 5-fluorouridine; further: nearly all actives have a fitted effect of over 55% in size
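HEK293T cells expressing luciferase-tagged ELG1 (2,000/well) received 5-Fluorouridine plus compound or DMSO for 16 hr at 37 °C. Luciferase was read by ONE-Glo luminescence after 30 min at room temperature.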
RORg inh: qHTS for inhibitors of ROR gamma transcriptional activity | Nuclear receptor ROR-gamma (Mus musculus), P51450 | Drosophila S2 Gal4-RORgamma UAS-luciferase reporter, 20 h | Potency, µM (titrated, usually from 53.6 µM), without a hit: top-dose activity change, negative = inhibition, hits mostly inhibitors | hit rate 5.4% among 310,000; further: nearly all actives have a fitted effect of over 60% in size
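Stable Schneider cell line, Gal4 DNA-binding domain fused to ROR gamma, UAS-luciferase. Cmpd 1 hr RT → CuSO4 700 uM final → 20 hr RT → luciferase reagent 10 min → luminescence.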
DT40 TDP1 no CPT: qHTS for Inhibitors of human tyrosyl-DNA phosphodiesterase 1 (TDP1): qHTS in cells in absence of CPT. DT40 Tdp1-/- hTDP1 cells, no CPT, ATP luminescence, 48 h. Potency, µM (top dose mostly 46.2 µM), for the others: at the top dose activity change, negative = growth inhibition, actives largely listed as inhibitors. hit rate 15% among 420,000. AID 686978, 2013; further: nearly all actives have a fitted effect of over 55% in size
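DT40 Tdp1-/-;hTDP1 cells, no CPT (DMSO vehicle only), 400 cells/well; compounds pin-transferred; ≥48 hr, 37 °C; CellTiter-Glo 30 min RT dark, luminescence read.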
DT40 TDP1 CPT: qHTS for Inhibitors of human tyrosyl-DNA phosphodiesterase 1 (TDP1): qHTS in cells in presence of CPT. chicken DT40 Tdp1-/-;hTDP1 cells + 20 nM CPT, ATP luminescence, 48 h. Potency, µM (top dose mostly 46.2 µM), for inactives: at the highest dose activity change, negative = growth inhibition, hits mostly inhibitors. hit rate 12% among 420,000. AID 686979, 2013; further: nearly all actives have a fitted effect of over 55% in size
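Chicken DT40 Tdp1-/- cells stably complemented with human TDP1 were seeded at 400 cells/well in medium containing 20 nM camptothecin, exposed to pin-transferred compounds, and grown at 37 °C for at least 48 hr. Viability was read as ATP luminescence.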
ALOX12 inh: Primary qHTS assay for inhibitors of human arachidonate 12S-lipoxygenase (ALOX12): Round 2 | hit rate 1.1% among 580,000 | purified 12hLO, xylenol orange hydroperoxide absorbance | Potency, µM (highest dose often 108 µM), inactives show at the top dose activity change, negative = inhibition, actives largely listed as inhibitors
Target sequence (P18054 whole entry, looked up): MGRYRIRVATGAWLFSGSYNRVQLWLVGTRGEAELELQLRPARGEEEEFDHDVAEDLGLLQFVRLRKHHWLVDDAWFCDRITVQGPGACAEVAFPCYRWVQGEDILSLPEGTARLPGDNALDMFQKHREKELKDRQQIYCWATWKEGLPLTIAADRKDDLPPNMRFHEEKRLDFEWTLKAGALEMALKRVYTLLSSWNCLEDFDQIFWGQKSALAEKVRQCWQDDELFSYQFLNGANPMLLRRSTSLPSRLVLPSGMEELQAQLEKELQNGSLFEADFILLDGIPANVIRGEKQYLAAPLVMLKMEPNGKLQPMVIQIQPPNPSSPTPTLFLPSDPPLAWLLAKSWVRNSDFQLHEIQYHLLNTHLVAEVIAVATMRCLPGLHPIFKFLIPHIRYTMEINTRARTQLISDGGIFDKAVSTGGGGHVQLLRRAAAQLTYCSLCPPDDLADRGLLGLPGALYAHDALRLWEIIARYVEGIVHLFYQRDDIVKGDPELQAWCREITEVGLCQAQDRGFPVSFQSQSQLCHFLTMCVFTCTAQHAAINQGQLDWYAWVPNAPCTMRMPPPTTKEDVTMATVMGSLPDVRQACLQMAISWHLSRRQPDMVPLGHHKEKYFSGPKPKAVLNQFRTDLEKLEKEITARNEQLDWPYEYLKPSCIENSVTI
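Purified human 12hLO (150 nM final) in 25 mM Hepes, 0.01% Triton X-100, pH 7.0 was preincubated 15 min at room temperature with compound. Then 40 uM arachidonic acid was added, 30 min. Hydroperoxide was read by Fe-XO absorbance ratio 573/405 nm.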
Active calls of the source: *; u = inconclusive; x = not tested or not shown; [ ] = remark or other dose. An excerpt weighted towards active compounds, which were near 15% of everything screened. The call rests on the fitted dose curve; in most records, active means well fitted curve in the direction sought with a large enough effect; inconclusive means small, poorly fitted or top-dose-only effect, or another doubt; inactive means no such curve, though single readings can be large; an effect the other way counts as inactive or inconclusive. On the % scale 0 is the no-effect control and ±100 the full control effect; potency means the concentration at half of the fitted maximal effect.

SMILES	VP16 counter	ELG1 repair inh	RORg inh	DT40 TDP1 no CPT	DT40 TDP1 CPT	ALOX12 inh
COc1cc(OC)c(C(=O)/C=C/c2ccccc2)c(O)c1O	10µM*	-32%	u	u	u	u
O=C(NC1CCN(Cc2ccccc2)CC1)c1cccc(S(=O)(=O)Nc2ccc(Br)cc2)c1	x	-12%	x	u	21µM*	u
Cc1cc(C)cc(NC(=O)C2CCCN2S(=O)(=O)c2ccc3c(c2)CCCC(=O)N3)c1 (centres undefined)	x	x	x	u	u	-26%
COc1ccc(/C=C(\NC(=O)c2ccccc2)C(=O)O)cc1	x	x	x	x	x	33%
O=C(CSc1nnc(Nc2cccc(F)c2)s1)Nc1ccnn1C1CCCC1	x	x	x	x	x	-10%
COc1ccc(NCc2cccn2-c2nnc(N3CCOCC3)s2)c(OC)c1	x	x	x	-22%	-26%	1%
O=C(NC12CC3CC(CC(C3)C1)C2)c1ccc(Br)o1	10%	14%	u	u	-8%	37%
CC(C)c1nc(CN(C)C(=O)c2cc(COc3ccccc3)[nH]n2)no1	x	x	x	x	x	66%
CCOc1ccccc1NC(=S)N(CCCN1CCOCC1)Cc1cn(C)c2ccccc12	u	-24%	11µM*	u	16µM*	-12%
CC1CN(Cc2c(O)ccc3c2oc(=O)c2ccccc23)CC(C)O1 (centres undefined)	-1%	u	0%	15µM*	15µM*	5.6µM*
Brc1ccccc1OCCCn1cnc2ccccc21	u	u	-19%	-26%	u	-13%
Cc1ccc(-c2noc(CCC(=O)NC3CCN(Cc4ccccc4)CC3)n2)cc1	u	u	u	u	13µM*	u
Cc1ccn2c(Nc3ccc4c(c3)OCO4)c(-c3ccc(C)o3)nc2c1	x	x	x	u	15µM*	u
COc1ccc2cc(-c3nc(-c4nonc4N)no3)c(=O)oc2c1	x	x	x	x	x	-19%
O=C(O)CCCC(=O)N1CCN(C(=O)c2ccco2)CC1	x	x	x	x	x	12%
COCCNc1ncnc2ccc(-c3c(C)noc3C)cc12	13%	x	-36%	u	12µM*	u
COc1cc2c(cc1OC)C(COc1ccc(C(C)C)cc1)NCC2 (centres undefined)	u	-23%	-39%	16µM*	u	-24%
Cc1ccc(C(=O)Nc2sc(C)c(-c3ccccc3)c2C(N)=O)cc1[N+](=O)[O-]	-7%	u	-26%	18µM*	13µM*	u
C=CCC1(O)CCN(C)CC1C (centres undefined)	x	x	x	x	x	13%
CCOC(=O)c1cc2ccccc2n1C1CCN(CCc2ccccc2)CC1	x	x	x	7.3µM*	9.2µM*	-67%
CCOc1ccc([C@@H]2CC=C(C(=O)O)[C@H](c3ccc(F)cc3)N2S(=O)(=O)c2ccc(C)cc2)cc1	x	15%	x	-10%	5%	-12%
O[C@@H]1C[C@@H](c2nc(-c3ccc4c(c3)OCO4)no2)N(Cc2cc3ccccc3o2)C1	x	x	x	x	x	1%[176 µM]
CC(=O)Nc1ccc(NC(=S)Nc2ccccc2)cc1	-12%	2%	-26%	-1%	4%	u
CSc1cccc(NC(=O)O[C@@H]2CC[C@]3(C)C(CC[C@@H](O)[C@H]3CC(=O)N3CCCC3)[C@]2(C)CO)c1 (some centres undefined)	x	x	x	x	x	7%
COc1cc(S(=O)(=O)N2CCN(Cc3ccc4c(c3)OCO4)CC2)c(C)cc1C	-19%	-8%	u	u	15µM*	35%
Cc1cc(C)c(N(C(=O)Cn2nnc3ccccc32)C(C(=O)NC(C)(C)C)c2ccsc2)c(C)c1 (centres undefined)	-9%[0.365 µM]	28%	10%	u	16µM*	-9%

Source: PubChem BioAssay
